Screening data deposited in PubChem BioAssay by National Center for Advancing Translational Sciences (NCATS).
A selection: hits, their analogues and other compounds. The true share with any hit is near 3.7%.
TGFb SMAD3 inh = TGF-b pathway inhibition. HepG2 CAGA-GFP TGF-b/SMAD3 reporter, GFP fluorescence, 18 h; TGF-beta stimulated, 500 pg/mL final. Potency, µM (series often up to 46.1 µM), without a hit: at the highest dose activity, negative = inhibition, usual class: inhibitors. 410,000 compounds, 1.2% hits; note: % is set by controls: 0 for no effect and ±100 for the full control effect; nearly all actives have a fitted effect of over 65% in size
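Inhibition was scored as loss of TGF-beta-induced (500 pg/mL final, 18 hours, 37 degrees C) GFP in HEPG2 cells carrying a CAGA-GFP reporter, in DMEM with 1% FBS. Well GFP was summed per cell; Activity was normalised to unstimulated and stimulated DMSO wells, then concentration-response fitting.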
GLP1R inv ag = GLP-1 receptor (human) inverse agonism; 410,000 compounds, 1.6% hits; Potency, µM (series often up to 38.3 µM), without a hit: top-dose activity change, negative = inhibition, hits mostly inhibitors; P43220; AID 624417; HEK293 GLP-1R CRE-luciferase, luminescence, 24 h; GLP-1R form is constitutively active; note: % is set by controls: 0 for no effect and ±100 for the full control effect; nearly all actives have a fitted effect of over 55% in size
Target sequence (P43220 whole entry, looked up): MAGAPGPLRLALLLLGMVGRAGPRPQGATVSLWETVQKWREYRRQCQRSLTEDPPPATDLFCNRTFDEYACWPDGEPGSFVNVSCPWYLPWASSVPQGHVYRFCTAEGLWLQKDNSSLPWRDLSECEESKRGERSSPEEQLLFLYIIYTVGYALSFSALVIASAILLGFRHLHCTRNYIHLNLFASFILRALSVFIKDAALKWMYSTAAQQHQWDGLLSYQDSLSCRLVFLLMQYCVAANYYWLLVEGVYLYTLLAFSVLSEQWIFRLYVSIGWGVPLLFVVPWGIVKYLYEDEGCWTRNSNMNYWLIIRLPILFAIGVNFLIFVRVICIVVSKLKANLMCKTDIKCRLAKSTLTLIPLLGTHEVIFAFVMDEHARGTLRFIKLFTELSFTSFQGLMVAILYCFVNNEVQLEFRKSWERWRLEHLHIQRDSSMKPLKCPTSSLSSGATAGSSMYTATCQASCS
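Assay principle: reduced luminescence from a cAMP-responsive reporter in HEK293 cells co-expressing a constitutively active GLP-1R. Conditions: 24 hr compound incubation, 37 deg C, 5% CO2.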
HepG2 tox = HepG2 cytotoxicity, counter-screen for TGF-b inhibitors | HepG2 CAGA-GFP viability, ATP luminescence, 18 h | Potency, µM (doses to about 46.1 µM), without a hit: at the top dose activity change, negative = cytotoxicity, usual class: cytotoxic | AID 588856 | 410,000 compounds, 0.76% hits
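CellTiter-Glo luminescence gave cytotoxicity after 18 hours at 37 degrees C. The cells were HepG2 CAGA-GFP in 1% FBS DMEM, stimulated with 500 pg/mL TGF-beta after compound addition. %Activity was normalised to no-cell wells (complete cell-killing) and DMSO (no toxicity), and curves were fitted and classified.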
S2 tox = reduces viability in counter-screen for ATXN expression inhibitors. 400,000 compounds, 0.49% hits. AID 651635. Potency, µM (doses to about 56.7 µM), usual class: cytotoxic. S2 cells (HEK-293 line with an ATXN2-luciferase reporter) viability, CellTiter-Fluor protease fluorescence, 24 h; note: nearly all actives have a fitted effect of over 40% in size
GLP-1R agonist = agonists of human GLP-1 receptor. HEK293 GLP-1R CRE-luciferase, luminescence, 4-6 h; cells express a hypersensitive GLP-1R form. Potency, µM (titrated, usually from 45.6 µM), inactives show top-dose activation, most hits filed as activators. 380,000 compounds, 0.007% hits; note: % of control where 0% means no effect
ATXN2 expr inh = ATXN2 expression inhibition | HEK-293 ATXN2-luciferase reporter, luminescence, 24 h | Potency, µM (doses to about 57 µM), for inactives: top-dose activity change, negative = inhibition, usual class: inhibitors | 360,000 compounds, 0.72% hits | AID 1745845; note: % is set by controls: 0 for no effect and ±100 for the full control effect; nearly all actives have a fitted effect of over 55% in size
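qHTS (up to 57 uM final) was run with 24 h compound exposure of reporter cells at 37 °C. Each well was multiplexed: SteadyGlo luminescence measured ATXN2-luciferase expression after a fluorogenic Gly-Phe-AFC viability readout (25 uM final).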
The depositor's hits bear a star; i = inactive; ? = inconclusive; nt = not tested or not shown; ! = a repeat was not active. Calls come from the whole dose curve; as a rule, active = well fitted curve in the direction sought with a large enough effect; inconclusive = small, poorly fitted or top-dose-only effect, or another doubt; inactive = no such curve, though single readings can be large; an effect the other way counts as inactive or inconclusive. Potency is the fitted concentration of half-maximal effect.

SMILES	TGFb SMAD3 inh	GLP1R inv ag	HepG2 tox	S2 tox	GLP-1R agonist	ATXN2 expr inh
COC(=O)c1ccc(-c2ccc(C3C4C=CCC(C)C4C(=O)N3Cc3ccccc3)c(F)c2)cc1 (stereo not drawn)	-14.2%	nt	-3.9%	nt	nt	nt
O=[N+]([O-])c1ccc(N=Nc2c(Cl)cc(O)cc2Cl)cc1	1.12µM*	?	3.16µM*	?	-8.0%	nt
CCc1nnc(SCc2cccc(Cl)c2)c2cc3sccc3n12	nt	11.2%	-41.8%	nt	nt	nt
O=C1CCN(CCc2ccccc2)CCN1C(CSc1ccc(Br)cc1)Cc1ccccc1 (stereo not drawn)	-6.3%	nt	12.8%	nt	nt	nt
COc1ccccc1Nc1cc(C(=O)NCCCN(C)c2ccccc2)c2ccccc2n1	-23.9%	5.62µM*	-9.6%	i	nt	3.8%
COc1cc2c(cc1OC)C(COc1ccc3c(C)cc(=O)oc3c1)N(C(=O)c1cccc(C)c1)CC2 (stereo not drawn)	-3.3%	14.2%	-1.5%	i	nt	12.6%
COc1ccc(CCNc2nc(-c3ccccc3OC)cc(C(F)(F)F)n2)cc1OC	-27.2%	3.55µM*	-3.2%	i	2.8%	-15.5%
CCOC(=O)c1c(CSc2ccc(CC)cc2)oc2ccc(O)c(CN(C)C)c12	?	2.51µM*	22.4µM*	nt	18.4%	15.8µM*
Cc1ccccc1C(=O)c1cccn1CC(=O)NCCN1CCN(c2cccc(C)c2C)CC1	?	?	12.6µM*	?	-17.8%	?
Cc1cccc(N(C(=O)c2nsc(Cl)c2Cl)C(C(=O)NC2CCCC2)c2ccc(O)cc2)c1C (stereo not drawn)	0.0%	8.91µM*	5.6%	nt	-12.4%	?
CCc1ccc(NC(=O)CN(c2ccc(C)cc2)S(=O)(=O)c2cccs2)cc1	7.4%	-0.9%	-22.2%	i	-0.9%	-15.9%
Oc1ccccc1-c1nc(-c2cccs2)c(-c2cccs2)[nH]1	?	?	-63.9%	nt	nt	nt
O=C(CNC(=O)Cc1ccccc1)NCc1cccc(C(F)(F)F)c1	19.6%	-0.2%	5.0%	i	2.9%	1.5%
CCCCNc1cc(C)nc(NCc2ccccc2)n1	?	?	-94.3%	?	9.4%	?
S=C(Nc1ccccc1Cl)N(Cc1ccccc1)Cc1ccccn1	-16.3%	10µM*	-4.6%	i	5.4%	-0.2%
CN(C)CCCN(C(=O)c1ccc(S(=O)(=O)N(C)Cc2ccccc2)cc1)c1nc2c(F)cccc2s1	-11.0%	?	-14.9%	i	-1.8%	?
CCCOc1ccc(CNC(=O)c2ccc(C)c(-n3c(C)nc4cccnc43)c2)cc1	?	-1.8%	-3.0%	nt	nt	nt
COc1ccccc1Cc1c(-c2ccco2)nc2c3ccccc3ccn12	nt	?	nt	i	22.5%	57.3%
CCN(CC)CCCNC(=O)c1ccc2c(Cl)c3c(nc2c1)CCCC3	12.6µM*	4.47µM*	1.58µM*!	20µM*!	6.8%	28.2µM*
CC(=O)N1CCCC(N2CCN(c3cccc(C(F)(F)F)c3)CC2)C1 (stereo not drawn)	-2.5%	-0.4%	-39.7%	i	1.8%	28.1%
CC(=O)Oc1ccc(C(=O)Nc2ccc(C3(C#N)CCCC3)cc2)cc1	6.7%	2.24µM*	-54.3%	?	-5.9%	nt
CC(C)Cn1c(-c2ccccc2)nc2ccccc2c1=O	-18.6%	2.82µM*	-29.8%	i	6.7%	-6.5%
